# Laboratory results taken from ChEMBL document CHEMBL4513216, “Probing the Open Global Health Chemical Diversity Library for Multistage-Active Starting Points for Next-Generation Antimalarials” (ACS Infect Dis, 2020).
# The campaign covered roughly 69,000 compounds. About 8,600 (12%) showed an effect of 50% or more. Many of the other results were omitted from the sample, so strong results are more common in it than they were.
# Test system: Plasmodium berghei
# Assay: Screen against P. berghei liver stage (PbLuc), transformed with Luciferase, at 10uM
# Assay type: functional, HepG2
# Details: tested at 10 uM
row,Compound,INHIBITION
1,COc1cc(NC(=O)N2CCCC2c2nncn2C)ccc1Br (stereo not given),55.6%
2,CCN(CC)c1ccc(CNC(=O)C2(C)CCOCC2)cc1F,-37.1%
3,CN1CCCN(C[C@@H]2CN(c3nc(C(N)=O)cs3)C[C@@H]2CO)CC1,20.3%
4,Cn1c(=O)[nH]c(=O)c2c1nc1n2CC(c2ccc(Cl)cc2)O1 (stereo not given),7.92%
5,Cc1nc2cc(CNC(=O)C3CC(=O)N(C4CCCC4)C3)ccc2n1C (stereo not given),53.7%
6,O=S(=O)(c1ccccc1)N1CCN(CCn2ccnc2)CC1,-26.6%
7,CN(Cc1nc(-c2ccoc2)no1)C1CCCN(c2cccnn2)C1 (stereo not given),7.12%
8,O=C(CNc1cc(-n2cnnn2)ccc1F)Nc1cc(F)ccc1F,46.6%
9,Cc1ccc(CN2CC(C(=O)N3CCCC3)C3(CCOCC3)C2)s1 (stereo not given),-11.1%
10,C=C(C)CN1CCC(NC(=O)NCCc2ccc(N(C)C)cc2)CC1,55.4%
11,Cc1cn2c(n1)CCC(NC(=O)c1ccc(CS(C)(=O)=O)o1)C2 (stereo not given),13.1%
12,O=C(c1cccnc1)N(CCO)Cc1cc(Br)ccc1F,-5.1%
13,Cc1cc(CN2CCC(C3Nc4ccccc4S(=O)(=O)N3)CC2)oc1C (stereo not given),32.8%
14,Cc1nc[nH]c1CN1CCn2nc(CN3Cc4ccccc4C3)cc2C1,22.8%
15,c1cc(C2CCN(C3CCCCC3)C2)n[nH]1 (stereo not given),18.535%
16,Cc1ccc(-n2c(SCC(=O)O)nnc2-c2ccccc2)cc1,-12.9%
17,Cc1ccc(N2CC[C@H]3CN(C(=O)c4ccn(C)n4)C[C@H]3C2)nn1,75.6%
18,Nc1cc(CCC2CN(Cc3cccc(C(=O)O)c3)CCO2)ccn1 (stereo not given),45.6%
19,CCc1nnc(N[C@H](C)c2cccc(OC)c2)o1,8.48%
20,COCCN1CCN(CC(C)(O)c2cccc(C(F)(F)F)c2)CC1 (stereo not given),37.3%
21,COc1cccc2c(=O)n(Cc3nc(C)cc(O)n3)cnc12,1.56%
22,Cc1nc2c(c(C)c1CC(=O)NCc1ccco1)c(=O)[nH]n2C,13.6%
23,CN(C(=O)CN1CCCc2cc(F)cc(F)c21)c1ccccc1,43.9%
24,CC(=O)Nc1ccc(SCC(O)COCc2ccccc2)cc1 (stereo not given),16.6%
25,Cc1cc(Oc2ccccc2C)nc(C2CCCN2)n1 (stereo not given),4.41%

row,Compound,INHIBITION
1,COc1cccc(CC(=O)N2CC[C@H]3[C@@H]2CCC(=O)N3C)c1,-3.51%
2,Clc1ccccc1Cn1cc(CNC2CCc3ncnn3C2)cn1 (stereo not given),-12.1%
3,Cc1ccc(-c2nc(CSCCC(=O)NC(N)=O)co2)cc1,89.6%
4,COc1cccc(CN2CC[C@H]3[C@@H](C2)[C@H](c2ccsc2)CN3C(C)=O)c1,61.9%
5,OCC1(O)CCN(c2ncccc2C(F)(F)F)CC1,24.2%
6,CNC(=O)CN1CCOCC2(C1)CN(C(=O)CC(C)C)CCO2 (stereo not given),-3.52%
7,Cc1nc2cc(=O)[nH]n2c(C)c1CC(=O)Nc1cn[nH]c1,53.9%
8,CC(=O)N1CCCC(c2cnc(-c3c(C)nn(C)c3C)cn2)C1 (stereo not given),47.8%
9,O=C(CCNc1ncccn1)N1CCCN(c2nccs2)CC1,33.7%
10,Cc1ccc(CCNC(=O)NCCCC(N)=O)c(C)c1,-18.6%
11,O=C1NC2(CCN(c3ncccn3)CC2)CC1c1cccnc1 (stereo not given),17.1%
12,O=C1CC(N(C(=O)CCc2cc(F)ccc2F)C2CC2)C(=O)N1 (stereo not given),22.2%
13,Cc1noc(C)c1CN1C[C@H]2CN(Cc3cccc(F)c3)C[C@H]2C1,41.2%
14,O=C(CCN1CCCO1)NC1CCCN(CC2CCCCC2)C1 (stereo not given),50.5%
15,Cc1nn2c(N3CCCC(C(N)=O)C3)cc(-c3ccccc3)nc2c1C (stereo not given),-32.2%
16,Cc1ccc(CN(C)C(=O)CN2CCCC(Cn3cncn3)C2)o1 (stereo not given),15.6%
17,Cc1nccn1CCCNc1nccnc1C#N,12.9%
18,COCc1ccccc1NCc1csc(NC(C)=O)n1,89%
19,CN1CCOC(CNC(=O)C2(c3ccccc3)CCC2)C1 (stereo not given),57.4%
20,O=C1CCc2cc(NC(=O)N3CCCN(Cc4cccs4)CC3)ccc21,53.8%
21,CC(C)CCNC(=O)c1sccc1N(C)S(=O)(=O)c1ccccc1,0%
22,COc1ccc2nnc(CCC(=O)Nc3nc(C)c(C)s3)n2n1,24.2%
23,COc1cc(CCC(=O)NC2CCN(C)CC2)ccc1OCC(F)(F)F,-14.7%
24,CC(C)(C)NC(=O)c1ccn(COc2c(Cl)cccc2Cl)n1,20.9%
25,Cc1nc[nH]c1CN1CCOC(c2ccc(Cl)c(Cl)c2)C1 (stereo not given),69.4%
